Laboratory results taken from PubChem BioAssay.
Records with an inconclusive call do not appear. For some of these results: Results with a measured potency or affinity are listed apart. The source made the active and inactive calls. Cut-off read from the data, not from the text of the source, unless noted: active = inhibition above about 80%; inactive = the rest.

What was measured:
[1] = polyglutamine-triggered caspase-3 activation inhibitors, cell-based (AID 1583); settings: polyglutamine-induced caspase-3 activation, cell assay; stronger effect = higher value;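 tested at 10 µM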
[2] = suppressors of polyQ aggregation in yeast, 75Q-TubU reporter (AID 1593); settings: Yeast 75Q polyglutamine aggregation reporter
[3] = rescue of polyQ-huntingtin neuronal dysfunction in worms, whole organism, C. elegans mechanosensory neurons, N-terminal huntingtin (AID 1599); settings: touch response, stronger effect = higher value
[4] = inhibitors of mitochondrial cytochrome c release, biochemical, purified mitochondria (AID 1603); settings: stronger effect = lower value;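 note: mouse liver mitochondria challenged with calcium chloride; signal normalized to the plate average as 100%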
[5] = inhibitors of polyQ protein aggregation (AID 1604); settings: polyglutamine-induced protein aggregation inhibition assay; stronger effect = higher value; tested at 2.5 µM
[6] = enhancers of glutamate uptake in motor neurons, MN-1 cell line (AID 1612); settings: MN-1 motor neuron cells, stronger effect = higher value;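 note: tested at 1 µM final; 0% = mean of DMSO vehicle wells on each plate; positive means more glutamate uptake than control and negative means less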
[7] = reducers of polyQ inclusions in PC12 cells, cell-based, NGF-treated PC12, GFPQ80 (AID 1614); settings: PC12 NGF-treated GFP-polyQ80 inclusion reduction;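 note: lower means fewer inclusions and 0 means no inclusions at all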
[8] = suppressors of polyglutamine aggregation in yeast, 75Q-TubH (AID 1616); settings: S. cerevisiae 75Q-TubH polyglutamine aggregation suppression; stronger effect = higher value
[9] = LFS_MB_P medulloblastoma growth inhibition, cell-based, chromothripsis tumors, cisplatin or BGB combos (AID 1671449); settings: LFS_MB_P medulloblastoma cells;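 note: cells exposed for 96 hours; 0% = vehicle DMSO and 100% = killing by high DMSO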
[10] = HDN33 neuroblastoma growth inhibition, cell-based, chromothripsis tumors, cisplatin or BGB combos (AID 1671450); settings: HDN33 neuroblastoma cells, stronger effect = higher value;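 note: cells exposed to compound for four days; 0% = vehicle DMSO and 100% = cell killing by high DMSO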
[11] = ICB984 medulloblastoma cell growth inhibition, synergistic combos for chromothripsis tumors, cisplatin or BGB combos (AID 1671451; call rule not given here;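 note: cells exposed for 96 hours before readout; 0% = vehicle DMSO and 100% = killing by high DMSO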); settings: ICB984 medulloblastoma cells, drug combinations, stronger effect = higher value
[12] = LFS_MB_1R medulloblastoma cell growth inhibition, synergistic combos for chromothripsis tumors, cisplatin or BGB combos (AID 1671452); settings: LFS_MB_1R medulloblastoma cells, stronger effect = higher value;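 note: cells exposed for 96 hours before readout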
[13] = HTB85 osteosarcoma cell growth inhibition, synergistic combos for chromothripsis tumors, BGB or cisplatin IC20 combos (AID 1671453); settings: HTB85 osteosarcoma cells, drug combinations, stronger effect = higher value;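 note: cells exposed for 96 hours before readout; 0% = vehicle DMSO and 100% = high DMSO killing control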
[14] = CRL2098 osteosarcoma cell growth inhibition, synergistic combos for chromothripsis tumors, BGB or cisplatin IC20 combos (AID 1671454); settings: CRL2098 osteosarcoma cells, drug combinations, stronger effect = higher value;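 note: cells exposed for 96 h before readout; 0% = vehicle DMSO and 100% = killing by high DMSO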
[15] = HD-MB03 medulloblastoma cell growth inhibition, synergistic combos for chromothripsis tumors, BGB or cisplatin IC20 combos (AID 1671455; in the data active = inhibition above about 83%;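 note: 0% = vehicle DMSO and 100% = high DMSO as cytotoxic control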); settings: HD-MB03 medulloblastoma cells, stronger effect = higher value
[16] = UWB1.289 ovarian carcinoma cell growth inhibition, synergistic combos for chromothripsis tumors, BGB or cisplatin combos (AID 1671456); settings: UWB1.289 ovarian carcinoma cells, stronger effect = higher value;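 note: cells exposed to compound for four days; 0% = vehicle DMSO and 100% = killing by high DMSO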
[17] = LFS_MB_2R medulloblastoma cell growth inhibition, synergistic combos for chromothripsis tumors, cisplatin combos (AID 1671457); settings: LFS_MB_2R medulloblastoma cells, stronger effect = higher value;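 note: cells exposed to compound for four days before readout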
[18] = MDA-MB-436 breast carcinoma cell growth inhibition, synergistic combos for chromothripsis tumors, BGB or cisplatin combos (AID 1671458; call rule not given here;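 note: cells exposed for 96 hours; 0% = vehicle DMSO and 100% = killing by high DMSO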); settings: MDA-MB-436 breast carcinoma growth inhibition, drug combinations, stronger effect = higher value
[19] = UWB1.289_BRCA1 ovarian cancer growth, cell-based, BGB or cisplatin combinations (AID 1671459); settings: UWB1.289 BRCA1 ovarian carcinoma, drug combinations, stronger effect = higher value
[20] = human astrocyte viability loss, single and combined drugs, cytotoxicity control for chromothriptic childhood tumor combination screen, cell-based, BGB or cisplatin IC20 combos (AID 1671460); settings: Human astrocytes, drug combinations, stronger effect = higher value;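 note: cells exposed to compounds for 96 hours before viability readout; 0% = vehicle and 100% = killing control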
[21] = growth inhibition of BT084 medulloblastoma cells, cell-based, ICGC_MB145, cisplatin and BGB IC40 combos (AID 1671461); settings: drug combinations, stronger effect = higher value;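 note: cells exposed to drugs for 96 hours; 0% = vehicle DMSO and 100% = high DMSO full killing control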
[22] = growth inhibition of RCMB18 medulloblastoma cells, cell-based, cisplatin and BGB IC40 combos (AID 1671462); settings: stronger effect = higher value;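 note: cells exposed to compound for four days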
[23] = growth inhibition of CRL1545 osteosarcoma cells, cell-based, cisplatin and BGB IC20 combos (AID 1671464); settings: stronger effect = higher value;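 note: cells exposed to compound for 96 hours before readout; 0% = vehicle DMSO and 100% = high DMSO killing control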
[24] = viability rescue of complex I mutant cybrids, primary screen, cell-based, galactose medium, ATP luminescence (AID 1645843;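 active = z-score of at least 1.8 in each of two replicates, scored against plate mean and spread of sample wells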;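 note: positive z means more ATP and so rescue of galactose-driven cybrid death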); settings: complex I mutant cybrid cells, 72 h, stronger effect = higher value
[25] = protection against mutant huntingtin cytotoxicity, PC12 cells, LDH release (AID 1610); settings: PC12 mutant huntingtin toxicity, final LDH at 4 uM, stronger effect = lower value
[26] = measured here: combination with BGB IC40, at 0.05 µM
[27] = measured here: with BGB IC20 combination, at 0.5 µM
[28] = measured here: with cisplatin IC20 combination, at 0.5 µM
[29] = measured here: combination with cisplatin, at 0.5 µM
[30] = measured here: combination with cisplatin, at 5 µM

CN1CC[C@]23c4c5ccc(O)c4O[C@H]2[C@H](O)C=CC3[C@H]1C5 (stereo partly specified)
inhibition [1]: 2.86%
score [2]: 1.09
rescue above control [3]: -1.93
cytochrome c release ratio [4]: 1.03
inhibition of aggregation [5]: 32%
glutamate uptake change [6]: 6.58%
inclusion score [7]: 2
aggregation suppression score [8]: 1.13

CCC1(CCC(C)C)C(=O)NC(=O)NC1=O
inhibition [1]: 6.77%
score [2]: 1.7
rescue above control [3]: 0.92
cytochrome c release ratio [4]: 0.96
inhibition of aggregation [5]: 40.1%
glutamate uptake change [6]: -7.2%
inclusion score [7]: 2
aggregation suppression score [8]: 1.35

CC[C@H]1C(=O)OC[C@@H]1Cc1cccn1C
inhibition [1]: -1.44%
score [2]: 1.44
rescue above control [3]: 2.37
cytochrome c release ratio [4]: 0.94
inhibition of aggregation [5]: 42.5%
glutamate uptake change [6]: 10.3%
inclusion score [7]: 2
aggregation suppression score [8]: 1.24

CCC1(c2ccccc2)C(=O)NC(=O)NC1=O
inhibition [1]: -1.25%
score [2]: 1.23
rescue above control [3]: 9.64
cytochrome c release ratio [4]: 0.88
inhibition of aggregation [5]: 45.6%
glutamate uptake change [6]: 11.7%
inclusion score [7]: 2
aggregation suppression score [8]: 1.66
inhibition ([9]; at 0.5 µM, stronger effect = higher value): 93.2% (active)
inhibition ([9]; measured here: combination with BGB IC20, at 0.005 µM): -28.1%
inhibition ([9]; measured here: combination with BGB IC40, at 0.005 µM): -59.2%
inhibition [9, 26]: -45.6%
inhibition ([9]; measured here: combination with cisplatin, at 0.5 µM, stronger effect = higher value): 121%
inhibition ([9]; measured here: combination with cisplatin, at 5 µM, stronger effect = higher value): -2.25%
inhibition ([10]; BGB combo, at 5 µM): -9.62%
inhibition ([10]; at 0.5 µM): -12.9% (inactive)
inhibition ([10]; cisplatin combo, at 5 µM): -2.75%
inhibition [10, 27]: -25.3%
inhibition [10, 28]: -2.08%
inhibition ([10]; single agent, at 5 µM): 3.79%
inhibition ([11]; BGB IC20 combo, at 0.005 µM): -3.73%
inhibition ([11]; BGB IC40 combo, at 0.005 µM): -9.29%
inhibition ([11]; BGB IC40 combo, at 0.05 µM): -3.16%
inhibition ([11]; at 0.5 µM): -22.9% (inactive)
inhibition ([11]; cisplatin combo, at 0.05 µM): -8.4%
inhibition ([11]; cisplatin combo, at 0.5 µM): -26.1%
inhibition ([11]; cisplatin combo, at 5 µM): -13.3%
inhibition ([11]; measured here: 5 uM single agent, at 5 µM): -22.7%
inhibition ([12]; at 0.5 µM): -18.1% (inactive)
inhibition [12, 26]: -31.8%
inhibition [12, 29]: -10.4%
inhibition [12, 30]: 5.72%
inhibition ([13]; at 0.5 µM): -10.5% (inactive)
inhibition ([13]; measured here: with BGB IC20, at 0.5 µM): -10.6%
inhibition ([13]; measured here: with BGB IC20, at 5 µM): 7.72%
inhibition ([13]; measured here: with cisplatin IC20, at 0.5 µM): -9.45%
inhibition ([13]; measured here: with cisplatin IC20, at 5 µM): 10.2%
inhibition ([13]; single agent, at 5 µM): -5.59%
inhibition ([14]; at 0.5 µM): -52.1% (inactive)
inhibition ([14]; measured here: combination with BGB at IC20, at 0.5 µM): -60.5%
inhibition ([14]; measured here: combination with cisplatin at IC20, at 0.5 µM): -54.7%
inhibition ([15]; at 0.5 µM): -4.07% (inactive)
inhibition ([15]; measured here: combo with BGB at IC20, at 0.5 µM): 2.98%
inhibition ([15]; measured here: combo with cisplatin at IC20, at 0.5 µM): -10.5%
inhibition ([16]; at 0.5 µM): -5.54% (inactive)
inhibition ([16]; measured here: inhibition with BGB combination, at 0.05 µM): -21.7%
inhibition ([16]; measured here: inhibition with cisplatin combination, at 0.05 µM): -12%
inhibition ([17]; at 0.5 µM): -20.1% (inactive)
inhibition [17, 29]: -6.12%
inhibition [17, 30]: 0.169%
inhibition ([18]; at 0.5 µM): -2.75% (inactive)
inhibition ([18]; measured here: BGB combination, at 0.5 µM): -2.38%
inhibition ([18]; measured here: BGB combination, at 5 µM): 1.86%
inhibition ([18]; measured here: cisplatin combination, at 0.5 µM): -5.56%
inhibition ([18]; measured here: cisplatin combination, at 5 µM): -1.94%
inhibition ([19]; BGB combination, concentration series, at 5 µM): 22.9%
inhibition ([19]; at 0.5 µM): -1.68% (inactive)
inhibition ([19]; cisplatin combination, concentration series, at 5 µM): 16%
inhibition ([20]; at 0.5 µM): 10.1% (inactive)
inhibition ([20]; measured here: combo with BGB IC20, at 0.5 µM): 11.5%
inhibition ([20]; measured here: combo with cisplatin IC20, at 0.5 µM): 13.6%
inhibition ([21]; at 0.5 µM): 3.01% (inactive)
inhibition ([21]; cisplatin combination, at 0.5 µM): 4.39%
inhibition ([21]; cisplatin combination, at 5 µM): 0.177%
inhibition ([21]; measured here: BGB IC40 combination 0.05 uM, at 0.05 µM): -27.4%
inhibition ([21]; single agent, at 5 µM): 8.07%
inhibition ([22]; at 0.5 µM): 1.72% (inactive)
inhibition ([22]; cisplatin combo, at 5 µM): 5.8%
inhibition ([22]; measured here: BGB IC40 combination, at 0.05 µM): -18.8%
inhibition [22, 29]: -11.9%
inhibition ([22]; single agent, at 5 µM): 10.7%
inhibition ([23]; at 0.5 µM): -19.2% (inactive)
inhibition [23, 27]: -11.8%
inhibition [23, 28]: -24.8%
inhibition ([23]; single agent, at 0.05 µM): 8.97%
inhibition ([23]; single agent, at 5 µM): -18.2%

CCCOC1CCCN(C2CCN(C)CC2)C1 (stereo unspecified)
z-score [24]: -0.46 (inactive)

O=c1ccc2cc(O[C@H]3O[C@H](CO)[C@@H](O)[C@H](O)[C@H]3O)c(O)cc2o1
inhibition [1]: -25.3%
score [2]: 0.99
rescue above control [3]: -9.34
cytochrome c release ratio [4]: 0.66
inhibition of aggregation [5]: 56.9%
glutamate uptake change [6]: 21.7%
inclusion score [7]: 2
aggregation suppression score [8]: 0.763

CC1CC[C@@]2(NC1)OC1CC3C4CC=C5CC(O)CCC5(C)C4CCC3(C)C1[C@@H]2C (stereo partly specified)
inhibition [1]: 0.23%
score [2]: 1.05
rescue above control [3]: -8.79
cytochrome c release ratio [4]: 1.04
inhibition of aggregation [5]: 64.7%
glutamate uptake change [6]: -2.74%
inclusion score [7]: 2
aggregation suppression score [8]: 0.556

CNC1(c2ccccc2Cl)CCCCC1=O (stereo unspecified)
inhibition [1]: 12.3%
score [2]: 1.43
rescue above control [3]: -2.24
cytochrome c release ratio [4]: 1.27
inhibition of aggregation [5]: 3.17%
glutamate uptake change [6]: -3.45%
inclusion score [7]: 2
aggregation suppression score [8]: 1.36

CCC(=O)C(CC(C)N(C)C)(c1ccccc1)c1ccccc1 (stereo unspecified)
inhibition [1]: -9.47%
score [2]: 1.06
rescue above control [3]: 0.15
cytochrome c release ratio [4]: 0.89
inhibition of aggregation [5]: 21.1%
glutamate uptake change [6]: 7.77%
inclusion score [7]: 2
aggregation suppression score [8]: 0.899

CCN1CCCC(N2CCN3CCCC3C2)C1 (stereo unspecified)
z-score [24]: -0.225 (inactive)

COC12CC[C@@]3(C[C@@H]1C(C)(O)C(C)(C)C)[C@H]1Cc4ccc(O)c5c4[C@@]3(CCN1CC1CC1)[C@H]2O5 (stereo partly specified)
inhibition [1]: 26.4%
score [2]: 1.52
rescue above control [3]: 5.39
cytochrome c release ratio [4]: 1.25
inhibition of aggregation [5]: -0.68%
normalised LDH release [25]: 1.01
glutamate uptake change [6]: -3.06%
aggregation suppression score [8]: 1.02

CC(N)Cc1ccccc1 (stereo unspecified)
inhibition [1]: 18%
score [2]: 0.93
rescue above control [3]: -1.93
cytochrome c release ratio [4]: 0.82
inhibition of aggregation [5]: 10.2%
glutamate uptake change [6]: 31.4%
inclusion score [7]: 2
aggregation suppression score [8]: 0.923

CCCCCc1cc(O)c2c(c1)OC(C)(C)C1CCC(C)=CC21 (stereo unspecified)
inhibition [1]: 5.35%
score [2]: -0.54
rescue above control [3]: -0.11
cytochrome c release ratio [4]: 2.94
inhibition of aggregation [5]: 34.7%
normalised LDH release [25]: 0.893
glutamate uptake change [6]: -3.83%
aggregation suppression score [8]: 0.291

CNC(C)Cc1ccccc1 (stereo unspecified)
inhibition [1]: 4.94%
score [2]: 1.26
rescue above control [3]: 3.06
cytochrome c release ratio [4]: 0.97
inhibition of aggregation [5]: -0.68%
glutamate uptake change [6]: 6.37%
inclusion score [7]: 2
aggregation suppression score [8]: 1.49
